From the supplement of paper PMC10849652
The full data set covers some 7,900 targets. This sample favours those with a hit. About 0.6% of all pairs of compound and target were hits.

Columns and labels:
Test in all cases: log2 fold change, soluble protein after heating vs DMSO (PISA); higher = thermal stabilisation; K562 cells, 10 uM, 30 min; active = over 0.2 and 3.5 SD of the protein, either way, in both replicates (recomputed)
[1] = compound: C#Cc1cccc(Nc2ncnc3cc(OCCOC)c(OCCOC)cc23)c1 [erlotinib]
Procedure, shortened: (§1)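 K562 cells (2×10^6 cells/mL) were treated with 10 μM compound for 30 min, and aliquots were heated for 3 min over 48°C-58°C. Pooled aliquots were extracted in PBS with 0.5% NP-40 at 4°C, and the supernatant after 21,000xg for 90 min was measured by TMTpro 16plex LC-MS/MS with channel sums equalised. Reported thermal stability, relative to control samples and from duplicates, is a log2 fold change.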

[2] = compound: C/C(=N\NC(=O)C1=CC(=CC=C1)S(=O)(=O)N2CCOCC2)/C3=C(C=CC(=C3)Cl)O
Procedure, shortened: as §1

[3] = compound: C1=CC(=C(C=C1Cl)C2=NC3=NC=CN=C3C(=N2)NC4=CC=NC=C4)F
Procedure, shortened: as §1

[4] = compound: C1=CC(=CC=C1C2=NC3=C(N2)C=C(C=C3)C(=O)N)OC4=CC=C(C=C4)Cl
Procedure, shortened: as §1

[5] = compound: C1=CC2=C(C=CC(=C2)/C=C\3/C(=O)NC(=NCC4=CC=CS4)S3)N=C1
Procedure, shortened: as §1

[6] = compound: C1=CC2=NC=CN=C2C=C1/C=C/3\C(=O)NC(=O)S3
Procedure, shortened: as §1

[7] = compound: C1=CC=C(C=C1)C2=NC(=C(N2)C3=CC=NC=C3)C4=CC(=C(C=C4)Cl)O
Procedure, shortened: as §1

[8] = compound: C1=CC=C2C(=C1)C3=NNC4=CC=CC(=C43)C2=O
Procedure, shortened: as §1

[9] = compound: C1CCN(C1)C(=O)NC2=CC=CC(=C2)NC3=NC=C(C(=N3)NCCC4=CN=CN4)Br
Procedure, shortened: as §1

[10] = compound: C1CN(CCC1(CC2=CC=C(C=C2)Cl)N)C3=NC=NC4=C3C=CN4
Procedure, shortened: as §1

Measured: log2 fold change

PUM1 isoform 3 (UniProt Q14671)
inactive: [1] -0.023 | [2] 0 | [3] 0.04 | [4] 0.034 | [5] 0.047 | [6] 0.003 | [7] -0.013 | [8] 0.003 | [9] -0.057 | [10] 0.028

PIP4P1 isoform 2 (UniProt Q86T03)
UniProt Q86T03, sequence (Q86T03 whole entry, looked up): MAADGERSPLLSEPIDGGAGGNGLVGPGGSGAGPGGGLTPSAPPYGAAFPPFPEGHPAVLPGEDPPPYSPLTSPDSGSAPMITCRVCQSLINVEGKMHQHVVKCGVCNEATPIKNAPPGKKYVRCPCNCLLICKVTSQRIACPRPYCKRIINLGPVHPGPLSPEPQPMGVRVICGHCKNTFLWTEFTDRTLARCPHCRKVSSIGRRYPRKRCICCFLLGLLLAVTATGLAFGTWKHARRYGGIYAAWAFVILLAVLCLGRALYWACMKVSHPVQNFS
inactive: [1] 0.057 | [2] 0.001 | [3] 0.052 | [4] -0.014 | [5] -0.104 | [6] 0.068 | [7] 0.002 | [8] 0.035 | [9] -0.028 | [10] 0.101

PCNT (UniProt O95613)
inactive: [1] 0.284 | [2] -0.138 | [3] -0.095 | [4] -0.099 | [5] 0.15 | [6] -0.023 | [7] -0.079 | [8] -0.097 | [9] 0.065 | [10] -0.021

PEX13 (UniProt Q92968)
inactive: [1] 0.026 | [2] 0.03 | [3] 0.026 | [4] 0.009 | [5] 0.048 | [6] 0.073 | [7] -0.01 | [8] 0.005 | [9] 0.038 | [10] 0.036

PIK3CD (UniProt O00329)
inactive: [1] -0.044 | [2] -0.224 | [3] 0.095 | [4] 0.181 | [5] 0.114 | [6] 0.241 | [7] -0.052 | [8] -0.063 | [9] -0.077 | [10] -0.013

POLD3 (UniProt Q15054)
inactive: [1] 0.083 | [2] 0.131 | [3] 0.048 | [4] -0.031 | [5] 0.048 | [6] 0.038 | [7] 0.027 | [8] -0.07 | [9] -0.016 | [10] -0.099

PRPSAP2 (UniProt O60256)
UniProt O60256, sequence (O60256 whole entry, looked up): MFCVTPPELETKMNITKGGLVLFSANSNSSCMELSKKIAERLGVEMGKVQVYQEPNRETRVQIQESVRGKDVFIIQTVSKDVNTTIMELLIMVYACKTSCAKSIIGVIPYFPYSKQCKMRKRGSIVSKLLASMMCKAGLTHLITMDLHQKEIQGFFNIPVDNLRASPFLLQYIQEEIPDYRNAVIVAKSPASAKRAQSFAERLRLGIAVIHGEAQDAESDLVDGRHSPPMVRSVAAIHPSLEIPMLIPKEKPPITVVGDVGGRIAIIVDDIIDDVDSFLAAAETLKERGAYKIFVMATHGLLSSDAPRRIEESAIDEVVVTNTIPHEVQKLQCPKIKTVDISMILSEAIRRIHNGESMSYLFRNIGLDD
inactive: [1] 0.053 | [2] 0.033 | [3] -0.017 | [4] -0.028 | [5] -0.06 | [6] 0.017 | [7] -0.006 | [8] 0.029 | [9] -0.02 | [10] 0.009

PPP2R5E (UniProt Q16537)
inactive: [1] 0.017 | [2] 0.096 | [3] 0.005 | [4] -0.061 | [5] -0.007 | [6] 0 | [7] 0.075 | [8] 0.054 | [9] -0.013 | [10] 0.056

PRKAB2 (UniProt O43741)
UniProt O43741, sequence (O43741 whole entry, looked up): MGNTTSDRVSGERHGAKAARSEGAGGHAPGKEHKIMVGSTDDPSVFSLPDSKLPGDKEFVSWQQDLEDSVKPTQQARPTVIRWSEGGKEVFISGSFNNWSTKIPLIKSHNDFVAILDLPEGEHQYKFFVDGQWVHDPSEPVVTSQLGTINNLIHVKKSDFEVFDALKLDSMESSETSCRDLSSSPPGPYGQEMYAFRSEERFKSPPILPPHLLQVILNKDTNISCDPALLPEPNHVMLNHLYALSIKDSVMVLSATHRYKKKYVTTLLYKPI
inactive: [1] -0.054 | [2] 0.29 | [3] 0.103 | [4] 0.032 | [5] -0.022 | [6] -0.115 | [7] 0.203 | [8] 0.144 | [9] -0.218 | [10] 0.064

PAK4 (UniProt O96013)
inactive: [1] 0.155 | [2] -0.066 | [3] 0.017 | [4] -0.04 | [5] 0.015 | [6] 0.048 | [7] -0.068 | [8] -0.013 | [9] 0.062 | [10] -0.03

POMK (UniProt Q9H5K3)
inactive: [1] -0.091 | [2] -0.007 | [3] 0.019 | [4] 0.005 | [5] -0.01 | [6] 0.071 | [7] 0.005 | [8] -0.019 | [9] 0.006 | [10] 0.005

PSMD3 (UniProt O43242)
inactive: [1] -0.074 | [2] -0.05 | [3] -0.072 | [4] 0.002 | [5] -0.022 | [6] -0.028 | [7] 0.008 | [8] 0.033 | [9] -0.012 | [10] -0.066

QRSL1 (UniProt Q9H0R6)
inactive: [1] 0.024 | [2] 0.052 | [3] 0.118 | [4] -0.002 | [5] 0.06 | [6] -0.023 | [7] 0.071 | [8] -0.032 | [9] 0.017 | [10] -0.116

PSMD7 (UniProt P51665)
UniProt P51665, sequence (P51665 whole entry, looked up): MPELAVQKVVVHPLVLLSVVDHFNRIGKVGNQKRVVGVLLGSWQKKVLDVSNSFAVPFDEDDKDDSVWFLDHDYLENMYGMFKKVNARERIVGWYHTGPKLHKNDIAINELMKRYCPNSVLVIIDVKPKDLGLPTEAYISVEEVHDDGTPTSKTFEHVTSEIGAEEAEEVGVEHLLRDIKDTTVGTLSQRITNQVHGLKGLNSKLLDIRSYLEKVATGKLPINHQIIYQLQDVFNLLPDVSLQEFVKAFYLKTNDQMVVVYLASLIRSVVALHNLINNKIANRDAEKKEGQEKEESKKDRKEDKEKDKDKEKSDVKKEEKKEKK
inactive: [1] -0.074 | [2] -0.1 | [3] -0.045 | [4] -0.023 | [5] -0.015 | [6] -0.072 | [7] 0.02 | [8] -0.009 | [9] 0.044 | [10] -0.01

PPP6R1 (UniProt Q9UPN7)
UniProt Q9UPN7, sequence (Q9UPN7 whole entry, looked up): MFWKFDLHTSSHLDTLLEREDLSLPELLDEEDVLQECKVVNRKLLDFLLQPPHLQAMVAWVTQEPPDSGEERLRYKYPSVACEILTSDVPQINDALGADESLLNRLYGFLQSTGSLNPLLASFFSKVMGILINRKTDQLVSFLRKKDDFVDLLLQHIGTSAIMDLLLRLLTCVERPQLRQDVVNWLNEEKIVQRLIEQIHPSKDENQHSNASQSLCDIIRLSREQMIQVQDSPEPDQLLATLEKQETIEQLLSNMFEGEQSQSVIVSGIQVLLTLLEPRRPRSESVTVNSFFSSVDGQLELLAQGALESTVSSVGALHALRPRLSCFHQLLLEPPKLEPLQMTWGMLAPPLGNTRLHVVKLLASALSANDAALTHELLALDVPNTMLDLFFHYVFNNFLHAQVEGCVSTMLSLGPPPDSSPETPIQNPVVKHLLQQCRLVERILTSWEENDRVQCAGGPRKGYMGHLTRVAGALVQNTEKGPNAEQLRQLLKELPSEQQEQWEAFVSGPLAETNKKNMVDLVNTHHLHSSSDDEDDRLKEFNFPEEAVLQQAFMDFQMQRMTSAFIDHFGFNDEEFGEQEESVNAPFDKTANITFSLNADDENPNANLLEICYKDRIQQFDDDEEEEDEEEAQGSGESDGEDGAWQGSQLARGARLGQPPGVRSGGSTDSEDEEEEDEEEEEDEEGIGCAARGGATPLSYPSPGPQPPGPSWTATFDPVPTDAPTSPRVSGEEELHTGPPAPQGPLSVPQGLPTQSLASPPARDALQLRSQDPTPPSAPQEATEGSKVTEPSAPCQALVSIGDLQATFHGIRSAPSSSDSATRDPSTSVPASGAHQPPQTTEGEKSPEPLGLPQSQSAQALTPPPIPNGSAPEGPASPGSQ
inactive: [1] -0.022 | [2] -0.017 | [3] 0.013 | [4] -0.004 | [5] 0.025 | [6] 0.012 | [7] -0.022 | [8] -0.039 | [9] -0.014 | [10] 0.033

PELO (UniProt Q9BRX2)
inactive: [1] 0.153 | [2] 0.017 | [3] -0.108 | [4] 0.074 | [5] 0.105 | [6] -0.104 | [7] 0.079 | [8] 0.021 | [9] -0.097 | [10] -0.058

PRMT3 (UniProt O60678)
inactive: [1] -0.056 | [2] 0.147 | [3] 0.03 | [4] 0.027 | [5] 0.066 | [6] 0.011 | [7] 0.028 | [8] -0.003 | [9] -0.01 | [10] -0.089

PCBP1 (UniProt Q15365)
inactive: [1] -0.009 | [2] 0.092 | [3] 0.062 | [4] -0.031 | [5] 0.011 | [6] -0.002 | [7] 0.057 | [8] 0.031 | [9] -0.034 | [10] 0.002

PMM2 (UniProt O15305)
inactive: [1] 0.03 | [2] -0.034 | [3] 0.008 | [4] -0.02 | [5] 0.023 | [6] 0.003 | [7] -0.014 | [8] -0.019 | [9] -0.004 | [10] 0.05

PDS5A (UniProt Q29RF7)
inactive: [1] 0.225 | [2] 0.132 | [3] 0.04 | [4] -0.227 | [5] 0.05 | [6] -0.176 | [7] 0.14 | [8] 0.108 | [9] -0.25 | [10] -0.267

PPIL1 (UniProt Q9Y3C6)
UniProt Q9Y3C6, sequence (Q9Y3C6 whole entry, looked up): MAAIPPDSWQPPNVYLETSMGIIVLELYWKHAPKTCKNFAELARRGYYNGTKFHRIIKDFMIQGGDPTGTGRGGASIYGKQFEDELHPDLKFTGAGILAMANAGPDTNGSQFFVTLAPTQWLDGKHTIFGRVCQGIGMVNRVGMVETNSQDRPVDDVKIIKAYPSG
inactive: [1] 0.019 | [2] -0.009 | [3] -0.027 | [4] -0.012 | [5] 0.024 | [6] 0.061 | [7] -0.013 | [8] -0.025 | [9] -0.007 | [10] -0.027

PKN1 isoform 2 (UniProt Q16512)
active: [10] -0.326
inactive: [1] 0.018 | [2] 0.088 | [3] 0.064 | [4] 0.055 | [5] 0.059 | [6] 0 | [7] 0.011 | [8] 0 | [9] -0.061

PSMD1 (UniProt Q99460)
inactive: [1] -0.08 | [2] -0.074 | [3] 0.028 | [4] 0.021 | [5] -0.061 | [6] -0.018 | [7] 0.062 | [8] 0.034 | [9] 0.001 | [10] -0.025

PPT1 (UniProt P50897)
UniProt P50897, sequence (P50897 whole entry, looked up): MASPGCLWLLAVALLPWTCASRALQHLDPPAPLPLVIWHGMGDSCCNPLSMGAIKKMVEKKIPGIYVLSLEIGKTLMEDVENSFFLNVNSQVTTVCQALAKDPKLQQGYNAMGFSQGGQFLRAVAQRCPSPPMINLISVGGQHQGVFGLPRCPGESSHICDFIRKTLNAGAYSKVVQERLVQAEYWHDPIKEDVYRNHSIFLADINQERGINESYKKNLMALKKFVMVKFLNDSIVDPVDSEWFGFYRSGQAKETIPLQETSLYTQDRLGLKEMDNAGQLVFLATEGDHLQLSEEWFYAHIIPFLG
inactive: [1] 0.01 | [2] -0.011 | [3] 0.018 | [4] -0.003 | [5] 0.04 | [6] 0.007 | [7] 0.01 | [8] 0.024 | [9] 0.036 | [10] -0.009

PDSS2 (UniProt Q86YH6)
UniProt Q86YH6, sequence (Q86YH6 whole entry, looked up): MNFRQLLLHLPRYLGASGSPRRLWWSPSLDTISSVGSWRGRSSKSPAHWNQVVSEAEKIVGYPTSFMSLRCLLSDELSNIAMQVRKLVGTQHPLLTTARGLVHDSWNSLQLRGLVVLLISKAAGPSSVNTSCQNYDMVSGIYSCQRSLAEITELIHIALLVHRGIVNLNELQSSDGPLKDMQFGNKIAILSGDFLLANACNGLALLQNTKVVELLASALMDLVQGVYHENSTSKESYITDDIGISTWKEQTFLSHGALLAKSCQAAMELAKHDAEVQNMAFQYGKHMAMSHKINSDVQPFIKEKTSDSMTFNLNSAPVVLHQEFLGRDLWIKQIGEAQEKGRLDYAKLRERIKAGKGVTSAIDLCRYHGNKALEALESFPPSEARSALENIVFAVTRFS
inactive: [1] 0.029 | [2] -0.011 | [3] -0.04 | [4] 0.012 | [5] 0.053 | [6] -0.025 | [7] 0.026 | [8] -0.006 | [9] 0.061 | [10] 0.073

PCK2 (UniProt Q16822)
UniProt Q16822, sequence (Q16822 whole entry, looked up): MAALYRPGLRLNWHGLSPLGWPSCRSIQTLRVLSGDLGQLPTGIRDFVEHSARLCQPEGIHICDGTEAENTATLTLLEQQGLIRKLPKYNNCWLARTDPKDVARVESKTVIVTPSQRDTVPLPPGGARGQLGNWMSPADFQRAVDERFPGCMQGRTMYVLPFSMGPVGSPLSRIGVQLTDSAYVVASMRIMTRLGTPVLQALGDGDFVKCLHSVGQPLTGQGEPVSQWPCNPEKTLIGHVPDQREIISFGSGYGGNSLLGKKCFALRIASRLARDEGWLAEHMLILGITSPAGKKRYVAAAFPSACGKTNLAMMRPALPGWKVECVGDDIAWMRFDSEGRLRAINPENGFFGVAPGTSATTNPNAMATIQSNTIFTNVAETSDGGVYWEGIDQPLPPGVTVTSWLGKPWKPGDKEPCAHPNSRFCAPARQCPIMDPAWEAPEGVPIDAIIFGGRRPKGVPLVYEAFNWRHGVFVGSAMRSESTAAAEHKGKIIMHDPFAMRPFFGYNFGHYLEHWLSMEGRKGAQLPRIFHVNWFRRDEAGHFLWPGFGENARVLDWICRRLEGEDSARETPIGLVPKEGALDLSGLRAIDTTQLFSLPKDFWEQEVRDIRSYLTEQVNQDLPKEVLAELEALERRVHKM
active: [2] -0.224
inactive: [1] 0.025 | [3] 0.108 | [4] -0.009 | [5] 0.038 | [6] -0.016 | [7] -0.023 | [8] 0.072 | [9] -0.018 | [10] -0.001

PSMD6 (UniProt Q15008)
inactive: [1] -0.024 | [2] -0.041 | [3] -0.042 | [4] 0.017 | [5] -0.056 | [6] -0.007 | [7] 0.09 | [8] 0.053 | [9] 0.002 | [10] 0.016

PLSCR1 (UniProt O15162)
UniProt O15162, sequence (O15162 whole entry, looked up): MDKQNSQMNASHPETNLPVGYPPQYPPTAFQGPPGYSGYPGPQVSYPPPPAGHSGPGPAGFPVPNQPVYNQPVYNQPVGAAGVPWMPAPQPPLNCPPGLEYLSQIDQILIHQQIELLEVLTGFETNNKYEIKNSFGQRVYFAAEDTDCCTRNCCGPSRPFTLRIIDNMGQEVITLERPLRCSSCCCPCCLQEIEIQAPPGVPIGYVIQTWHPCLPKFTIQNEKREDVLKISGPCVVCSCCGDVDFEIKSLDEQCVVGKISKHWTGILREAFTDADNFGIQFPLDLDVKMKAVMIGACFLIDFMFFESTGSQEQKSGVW
inactive: [1] -0.023 | [2] 0.03 | [3] 0.089 | [4] 0.077 | [5] -0.004 | [6] 0.022 | [7] 0.061 | [8] -0.04 | [9] -0.008 | [10] 0.05

PSMD2 (UniProt Q13200)
UniProt Q13200, sequence (Q13200 whole entry, looked up): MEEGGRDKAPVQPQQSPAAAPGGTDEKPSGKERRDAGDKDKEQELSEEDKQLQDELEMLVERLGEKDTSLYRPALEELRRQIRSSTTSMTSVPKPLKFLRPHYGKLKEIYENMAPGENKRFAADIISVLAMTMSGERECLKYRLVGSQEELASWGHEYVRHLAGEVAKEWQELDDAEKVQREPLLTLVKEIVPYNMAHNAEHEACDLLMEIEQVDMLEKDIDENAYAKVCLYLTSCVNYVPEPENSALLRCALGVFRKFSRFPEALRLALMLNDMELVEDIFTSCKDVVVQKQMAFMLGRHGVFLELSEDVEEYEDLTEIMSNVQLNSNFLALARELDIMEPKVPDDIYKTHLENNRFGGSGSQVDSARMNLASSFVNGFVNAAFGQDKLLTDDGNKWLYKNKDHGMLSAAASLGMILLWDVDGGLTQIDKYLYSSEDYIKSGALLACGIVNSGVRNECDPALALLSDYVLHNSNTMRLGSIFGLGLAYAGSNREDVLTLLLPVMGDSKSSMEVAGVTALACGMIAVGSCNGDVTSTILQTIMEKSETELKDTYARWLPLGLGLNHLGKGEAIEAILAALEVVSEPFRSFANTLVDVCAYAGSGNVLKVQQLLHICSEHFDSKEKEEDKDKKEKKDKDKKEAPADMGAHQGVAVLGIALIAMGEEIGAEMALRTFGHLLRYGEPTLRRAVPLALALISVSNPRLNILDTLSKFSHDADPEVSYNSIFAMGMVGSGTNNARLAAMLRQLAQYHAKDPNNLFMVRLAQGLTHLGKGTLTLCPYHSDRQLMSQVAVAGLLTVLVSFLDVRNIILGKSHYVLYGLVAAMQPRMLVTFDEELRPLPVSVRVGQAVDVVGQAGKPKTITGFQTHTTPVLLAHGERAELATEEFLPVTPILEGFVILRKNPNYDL
inactive: [1] -0.095 | [2] -0.095 | [3] -0.042 | [4] -0.001 | [5] -0.043 | [6] -0.024 | [7] 0.007 | [8] 0.016 | [9] 0.005 | [10] -0.021

POLR2D (UniProt O15514)
inactive: [1] -0.153 | [2] -0.048 | [3] 0.138 | [4] 0.204 | [5] 0.06 | [6] 0.087 | [7] -0.049 | [8] -0.011 | [9] 0.058 | [10] 0.064
